This is a sample that favours compounds with a hit; in the whole collection about 0.68% have one here.
LmPK inhibitor = qHTS Assay for Inhibitors of Leishmania Mexicana Pyruvate Kinase (LmPK). 290,000 compounds, 0.37% hits. AID 1721, 2009. Potency, µM (top dose mostly 57.5 µM), actives largely listed as inhibitors. purified LmPK, Kinase-Glo ATP luminescence, 1 h. Q27686
Target sequence (Q27686 whole entry, looked up): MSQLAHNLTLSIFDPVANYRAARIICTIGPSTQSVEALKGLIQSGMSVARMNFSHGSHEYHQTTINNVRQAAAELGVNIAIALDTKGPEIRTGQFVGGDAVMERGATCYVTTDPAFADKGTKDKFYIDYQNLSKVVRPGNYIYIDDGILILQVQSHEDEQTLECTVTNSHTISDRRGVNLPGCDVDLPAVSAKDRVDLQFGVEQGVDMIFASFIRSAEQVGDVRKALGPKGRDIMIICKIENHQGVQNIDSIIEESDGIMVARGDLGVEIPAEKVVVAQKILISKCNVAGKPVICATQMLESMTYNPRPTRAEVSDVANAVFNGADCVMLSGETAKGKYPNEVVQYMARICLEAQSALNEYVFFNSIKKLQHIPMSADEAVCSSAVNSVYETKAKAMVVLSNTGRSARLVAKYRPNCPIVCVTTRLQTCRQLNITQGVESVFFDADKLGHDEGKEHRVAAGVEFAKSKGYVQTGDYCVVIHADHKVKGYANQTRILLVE
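Kinase-Glo luminescence read after 1 h RT reaction of 0.1 nM LmPK with 0.5 mM PEP and 0.1 mM ADP. Activity scaled between uninhibited and enzyme-free controls.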
AMA1-RON2 inh = qHTS for Inhibitors of AMA1-RON; Towards Development of Antimalarial Drug Lead: Primary Screen; AID 720542, 2013; AlphaScreen AMA1-biotinylated RON2 peptide binding; Potency, µM (series often up to 58.2 µM), actives largely listed as inhibitors; Plasmodium falciparum AMA1 (3D7) - RON2 peptide interaction; 360,000 compounds, 0.2% hits; further: nearly all actives have a fitted effect of over 45% in size
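AMA1 (3D7) with his tag at 25 nM final met compounds first, then biotinylated RON2 peptide at 25 nM; detection used donor plus acceptor beads, 10 µg/mL apiece, read by AlphaScreen after 30 min at room temperature.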
RE007 growth inh = qHTS Assay for Inhibitors of the HIV-1 protein Vpr; S. pombe RE007 Vpr strain, BacTiter-Glo ATP luminescence, 24 h; Potency, µM (titrated, usually from 92.2 µM), hits mostly inhibitors; 360,000 compounds, 0.21% hits; active means well fitted falling curve with a large enough effect; inconclusive means small, poorly fitted or top-dose-only effect; inactive means no such curve, though single readings can be large or run the other way; further: nearly all actives have a fitted effect of over 50% in size
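Fission yeast strain RE007, carrying one chromosomally integrated HIV-1 vpr copy, was seeded at OD 0.01 in PMG+AL medium with 23 nL pinned compound. After 24 h at 30 °C and 99% humidity, viability was read by BacTiter-Glo luminescence.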
TbPYK inhibitor = qHTS of Trypanosoma Brucei Inhibitors; AID 624173, 2012; pyruvate kinase (Trypanosoma brucei), Q57TT1; TbPYK enzyme, Kinase-Glo Plus ATP luminescence, 45 min; Potency, µM (doses to about 76.8 µM), most hits filed as inhibitors; 410,000 compounds, 0.12% hits; further: nearly all actives have a fitted effect of over 50% in size
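Readout: single end-point luminescence (Kinase-Glo Plus, 10 min). Reaction conditions were TbPYK/substrate plus 130 uM ADP, 45 min at RT, pH 7.2 TEA buffer. No-enzyme wells served as controls, and data were normalized before concentration-response fitting.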
Numbers stand for hits; – = inactive; ? = inconclusive; · = not tested or not shown; [ ] = another dose, or the depositor's remark. Unless noted, the call rests on the fitted dose curve; in most records, active means well fitted curve in the direction sought with a large enough effect; inconclusive means small, poorly fitted or top-dose-only effect, or another doubt; inactive means no such curve, though single readings can be large; an effect the other way counts as inactive or inconclusive.

SMILES | LmPK inhibitor | AMA1-RON2 inh | RE007 growth inh | TbPYK inhibitor
CC1=C(C)CC(C(=O)Nc2nc(C)cs2)C(C(=O)O)C1 (stereo not given) | – | – | – | –
CCOc1cc(NCc2ccccc2)c2ncn(C(C)C)c2c1 | · | 25µM | – | –
O=C(CSc1nnc(COc2ccc(Cl)cc2)o1)Nc1ccccc1 | · | · | · | –
COc1ccc2ccccc2c1C1CC(=O)N2CN(C3CCCCC3)CSC2=C1C#N (stereo not given) | – | – | – | ?
CC(=O)Nc1ccc(NC(=O)COC(=O)c2ccccc2SCC(=O)N2CCCC2)cc1 | · | – | – | –
COc1ccc(C2CC(=O)N3CN(c4ccc(C)c(Cl)c4)CSC3=C2C#N)cc1 (stereo not given) | – | – | – | 3.16µM
Cn1c(=O)c2[nH]c(=S)n(Cc3ccccc3)c2n(C)c1=O | · | – | – | 15.8µM
COC(=O)c1ccc(N=Nc2ccccc2)cc1 | – | ? | – | –
O=C(Nc1nc2ccccc2[nH]1)c1ccccc1 | 15.8µM | – | ? | –
CCOC(=O)CCc1c(C)nc(SCC(=O)O)c(C#N)c1C | – | – | – | 32µM
CN(C)c1c([N+](=O)[O-])cc(N2C(=O)C=CC2=O)cc1[N+](=O)[O-] | · | – | – | 7.94µM
O=C(CCNc1ccc(Cc2ccncc2)cc1)c1cccc([N+](=O)[O-])c1 | – | – | 35µM | –
O=c1c2ccccc2sn1-c1cc(S(=O)(=O)N2CCOCC2)ccc1N1CCOCC1 | – | – | – | 4.5µM
CNC1=C(N(C(C)=O)c2ccc(Br)cc2)C(=O)c2ccccc2C1=O | – | – | ? | –
O=C(CSc1nc2ccccc2o1)NC1CCS(=O)(=O)C1 (stereo not given) | · | – | – | –
CN(c1cc2c(c3c1ccn3C)C1CCC2O1)C1CCCCC1 (stereo not given) | · | ? | – | –
C/C(=N\NC(=O)c1cc(-c2cccs2)nc2ccccc12)c1ccccn1 | – | – | – | –
CNC(=O)Oc1cccc(-c2cn3cc(Cl)ccc3n2)c1 | 14µM | – | ? | –
C(=N\N1CCN(c2ccccn2)CC1)/c1cccc2ccccc12 | – | 14µM | – | –
CCCc1nc2ccccc2c(=O)n1/N=C/c1c(C)[nH]n(-c2ccc(C)cc2)c1=O | ? | – | 16µM | –
Clc1ccc(-c2cn3cc(Br)ccc3n2)cc1Cl | – | – | – | –
CC(NC(=O)c1noc2c1CCCC2)c1ccccc1 (stereo not given) | – | – | 35.5µM | –
Cc1sc2ncnc(N(C)CCc3ccccn3)c2c1C | – | – | – | –
CC(C)c1ccc(OCC(=O)NN2C(=O)c3ccccc3C2=O)c(Br)c1 | – | – | – | –
O=C(NCC1CC1)c1ccc(Oc2cc(Cl)cc(Cl)c2)o1 | – | – | – | –
SMILES | LmPK inhibitor | AMA1-RON2 inh | RE007 growth inh | TbPYK inhibitor
COc1cccc(C(=O)Nc2cccnc2)c1 | – | – | – | –
Cc1c(Cl)cccc1N=Cc1ccc([N+](=O)[O-])s1 | – | – | 16µM | –
O=C(O)c1ccccc1SC1CC(=O)N(c2cccc3ccccc23)C1=O (stereo not given) | – | – | 7.9µM | –
O=Nc1ccc(NOC(=O)c2ccccc2)cc1 | 13µM | – | 10µM | ?
Cc1ccccc1C1=NCC(=S)Nc2ccc(Cl)cc21 | – | – | – | –
COc1cc2c3c(c1)C(C)=CC(C)(C)N3C(=O)C2=O | – | ? | – | –
Cc1onc(-c2ccccc2)c1-c1n[nH]c(=S)n1-c1ccc(C(=O)O)cc1 | ? | – | – | ?
COc1ccc(CCNC(=O)CCC(=O)n2ncc3cc(C)ccc32)cc1OC | – | – | – | –
N=C1/C(=C\c2coc3ccccc3c2=O)C(=O)N=C2SC(c3ccncc3)=NN12 | – | – | 14µM | –
O=[N+]([O-])c1cnc2nc(-c3ccncc3)nn2c1O | 13µM | – | ? | –
Cc1cc(C)c(NC(=O)COC(=O)c2cccc3c2C(=O)c2ccccc2C3=O)c(C)c1 | – | – | – | –
CCOc1ccc(NS(=O)(=O)c2ccc(C(=O)NCC(c3ccco3)N(C)C)cc2)cc1 (stereo not given) | · | – | – | –
O=C(c1ccc(OCCN2CCCCC2)cc1)c1c(-c2ccc(O)cc2)sc2cc(O)ccc12 | · | ? | –[18.4 µM] | –
CCCc1nc2ccccc2c(=O)n1/N=C/c1ccccc1O | – | – | – | –
CCCCn1c(=S)[nH]c2c(=O)n(C)c(=O)n(C)c21 | · | – | – | ?
CC1CCCC(C)N1C(=O)COc1ccc(F)cc1 (stereo not given) | – | – | – | –
CCCCc1ccc(-c2ccc(Br)cc2)nc1 | – | – | – | –
Cc1onc(-c2ccccc2)c1-c1n[nH]c(=S)n1-c1ccccc1Cl | 18µM | – | – | ?
CCCCN1C(=N)N([C@@H](CCC)CN2CCC[C@H]2CN2C(N)=NC[C@H]2CC(C)C)C[C@H]1Cc1ccccc1 | · | – | – | –
CCOC(=O)c1cnc(Nc2nc3ccccc3o2)nc1C | 14µM | – | – | ?
CC1CCN(C(CC(=O)c2ccccc2)C(=O)c2ccccc2)CC1 (stereo not given) | · | ? | 4.47µM | 20µM
CCOC(=O)c1cnc(Nc2nc3ccccc3o2)nc1CSc1nnc(C)s1 | · | – | – | –
Clc1nccnc1N/N=C/c1ccc(Br)cc1 | 18µM | – | – | ?
Cn1ccc2c(N3CCCCCCC3)cc3c(c21)C1CCC3O1 (stereo not given) | · | 25µM | – | –
CC1(C(=O)Nc2ccc3c(c2)OCCO3)CN(S(C)(=O)=O)CC(=O)N1CCc1ccc(O)cc1 (stereo not given) | · | – | – | ·
SMILES | LmPK inhibitor | AMA1-RON2 inh | RE007 growth inh | TbPYK inhibitor
CCc1nnc(NC(=O)c2ccc(-c3ccccc3Cl)o2)s1 | – | – | –[3.69 µM] | ·
COc1ccc(/C=N/Nc2nccnc2Cl)cc1 | 7.1µM | – | ? | ?
Cc1ccc(S(=O)(=O)c2ccc(C)cc2)cc1 | – | – | – | –
CC(C)CSC1=NSC2=NC(=O)/C(=C\c3coc4ccccc4c3=O)C(=N)N12 | – | – | – | –
CSC1=NSC2=NC(=O)/C(=C\c3coc4ccccc4c3=O)C(=N)N12 | – | – | 28µM | –
Cc1cc2c(cc1C)C(=O)C(Br)=C(N)C2=O | · | – | ? | –
CN(C)c1ccc(N=c2sc3ccccc3n2C)cc1 | – | 24µM | – | ?
Cc1nn(CCc2n[nH]c(=S)n2-c2ccc(F)c(Cl)c2)c(C)c1[N+](=O)[O-] | ? | – | – | 6.3µM
CN(C(=O)c1cccc(NC(=O)Cc2cccc(NC(=O)C3CCN(C(=O)C4CCCC4)CC3)c2)c1)C1CCC1 | · | – | – | –
COc1cc(O)c(C(=O)O)c(-c2cc(O)c(O)cc2C)c1 | ? | – | – | 10µM
CN(C)c1ccc(C=c2c3cc(O)ccc3n3c2cc(-c2ccccc2)[n+]3C)cc1 | · | 14.1µM | – | –
Cn1c(=O)n(Cc2ccccc2Cl)c2ccccc21 | – | – | – | –
Cc1c(N(C(=O)CNC(=O)c2ccccc2)C2(C(=O)NC3CCCC3)CCCCC2)c(=O)n(-c2ccccc2)n1C | – | – | – | –
Cc1nn(C(C)c2n[nH]c(=S)n2-c2ccc(F)cc2)c(C)c1[N+](=O)[O-] (stereo not given) | – | – | – | ?
